{"source": "PubChem BioAssay (NCI)", "note": "Compounds without any hit were thinned out: in the full panel of roughly 83,000, 20% have a hit.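 Growth was measured after 48 h exposure to one concentration of compound in 96-well plates. Values under 10 count as active.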 A number with no mark means an inactive call. Calls of active or inactive are those of the source.", "data": [{"tested_on": "A549/ATCC NSCLC", "experiment": "NCI-60 one-dose screen, 48 h (100 = growth as untreated, 0 = no growth, -100 = all killed)", "settings": "10 µM unless noted", "values": [{"molecule": "COC(=O)C1=Nc2ccc(F)cc2/C1=C\\c1sc(Nc2ccc(O)cc2)nc1O", "growth": "99%"}, {"molecule": "COc1ccc(OC)c(Nc2nnc(-c3ccc(Cl)cc3)o2)c1", "growth": "44.7%"}, {"molecule": "O=C(OC[C@@H]1CO1)c1cccc2c(=O)c3ccccc3[nH]c12", "growth": "-20% (active)"}, {"molecule": "CNC(=O)c1c(NC(=O)c2ccc(C(C)(C)C)cc2)sc2c(CN(C)C)c(O)ccc12", "growth": "17.7%"}, {"molecule": "C=C1C(=O)O[C@H]2[C@H]1CC/C(COC(=O)c1cc3cc(F)ccc3[nH]1)=C\\CC[C@@]1(C)O[C@@H]21", "growth": "-61.9% (active)"}, {"molecule": "COc1ccc2[nH]cc(-c3nc(-c4cn(C)c5ccncc45)cs3)c2c1", "growth": "6.03% (active)"}, {"molecule": "Brc1ccc(-c2cnc3nonc3n2)cc1", "growth": "91.9%"}, {"molecule": "CC(C)CN1CC(C(=O)Nc2ccc3c(c2)-c2ccccc2C3)CC1=O", "note": "(centres undefined)", "growth": "78.7% [50 µM]"}, {"molecule": "COc1cc2ncnc(Nc3ccc(F)c(Cl)c3)c2cc1OCC(=O)N1CCN(c2ccc(F)cc2)CC1", "growth": "79.7%"}, {"molecule": "COc1ccc(-c2cn(-c3ccc(Cl)cc3)c(SCC(=O)c3ccc([N+](=O)[O-])cc3)n2)cc1", "growth": "101%"}, {"molecule": "CCN(CC)S(=O)(=O)c1ccc(S(=O)(=O)N2CCC[C@@H](C(=O)N3CCN(C(=O)OC(C)(C)C)CC3)C2)cc1", "growth": "67.7%"}, {"molecule": "O=C(c1ccc(Cl)cc1Cl)N1c2ccccc2Sc2ccccc21", "growth": "54.2%"}, {"molecule": "COc1ccc(C2C3=C(COC3=O)N(CCO)c3cc4c(cc32)OCCO4)cc1OC", "note": "(centres undefined)", "growth": "51.2%"}, {"molecule": "N#C/C(=C\\c1ccc(-c2ccc(Cl)cc2)o1)c1ccc(Cl)cc1", "growth": "35.4%"}]}]}
